Screening data as filed in PubChem.
This excerpt belongs to a sample that is enriched for hits.
MARV entry inh: Marburg virus entry inhibition | Potency, µM (highest dose often 37.8 µM), inactives show at the top dose activity change, negative = inhibition, actives largely listed as inhibitors | Marburg virus pseudotyped entry inhibition, cell reporter | hit rate 1.8% among 300,000; calls by dose curve; tested in HEK293 cells; also: potency is read from the fitted curve at half-maximal effect; % is scaled to controls: 0 for no effect and ±100 for the full control effect
Shiga toxin inh: Shiga toxin inhibition. Vero cells, Shiga toxin protein synthesis inhibition reporter. inhibition, % at 38.7 µM. hit rate 9.2% among 290,000; in the data active = inhibition mostly above about 28%, no sharp cut-off; inactive = mostly below about 43%; also: 0% is about no effect
AMA1-RON2 inh: disrupts binding of P. falciparum AMA1 to RON2 | AID 720542 | AlphaScreen AMA1-biotinylated RON2 peptide binding | Potency, µM (highest dose often 58.2 µM), without a hit: at the top dose activity change, negative = inhibition, most hits filed as inhibitors | hit rate 0.2% among 360,000; active = well fitted inhibition curve with a large enough effect; inconclusive = small, poorly fitted or top-dose-only effect; inactive = no such curve, though single readings can be large or run the other way;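 also: potency is read from the fitted curve at half-maximal effect; 0% = vehicle wells and -100% = peptide control; nearly all actives have a fitted effect of over 45% in size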
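AMA1 (3D7) with his tag at 25 nM final met compounds first, then biotinylated RON2 peptide at 25 nM; detection used donor plus acceptor beads, 10 µg/mL apiece, read by AlphaScreen after 30 min at room temperature.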
CHX counter: affects cycloheximide protein synthesis inhibition readout, counter-screen; AID 2314; cell reporter, cycloheximide protein synthesis inhibition counterscreen; max response, %; hit rate 12% among 300,000; in the data active = max response mostly above about 13%, no sharp cut-off; inactive = mostly below about 14%; also: read at 38.3 µM for the half of the compounds with a filed dose; 0% is about no effect
LASV entry inh: blocks Lassa virus binding to or entry into cells | Lassa virus pseudotype entry inhibition, cell reporter | Potency, µM (titrated, usually from 37.9 µM), for the others: at the top dose activity change, negative = inhibition, usual class: inhibitors | hit rate 1.2% among 300,000; calls by dose curve; tested in HEK293 cells; also: potency is read from the fitted curve at half-maximal effect; % is scaled to controls: 0 for no effect and ±100 for the full control effect; nearly all actives have a fitted effect of over 50% in size
The depositor's hits bear a star; ? = inconclusive; . = no result given; + = active, no number; ! = not confirmed by another sample; [ ] = another dose, or the depositor's remark.

SMILES	MARV entry inh	Shiga toxin inh	AMA1-RON2 inh	CHX counter	LASV entry inh
CCOC(=O)C(C#N)=CN1CCNc2ccccc21	?	.	-9.1%	.	-0.7%[46.1 µM]
Cc1cccc(N2CCN(C(=O)C3CCN(S(=O)(=O)c4c(C)noc4/C=C/c4ccccc4F)CC3)CC2C)c1 (stereo not drawn)	.	.	.	.	0.0%[46.1 µM]
CC(=O)OC[C@@H]1O[C@H](C/C=N\OC[C@@H](C)[C@H](OCc2ccccc2)C(C)C)C=C[C@@H]1OC(C)=O	-9.9%[14.2 µM]	.	.	.	.
O[C@H]1C[C@H](c2ccc(Cl)cc2)N(CC2CCCCC2)C[C@@H]1n1cc(C2CC2)nn1	.	.	-13.2%	.	.
O=C(O)c1ccc(N/N=C/C(Br)=C/c2ccccc2)cc1	.	11.4	4.3%	25.3*	.
COC(=O)c1cccc(NC(=O)Nc2ccc(Cl)c(Cl)c2)c1	20.4%	58.6*	22.6%	38.2*	32.5%[14.3 µM]
Cc1nc2cc(-c3cccc(Cl)c3)nn2c(N2CCN(C(=O)c3ccco3)CC2)c1C	-0.3%	101.9*	.	27.8*	.
COC(=O)c1cc(NC(=O)Nc2ccccc2)ccc1Cl	?	92.3*	-3.3%	40.6*	3.9%
NC(=O)C(=O)NN=C1CCC(c2ccccc2)CC1 (stereo not drawn)	7.2%	14.8	18.4%	9.4	-0.9%
COc1ccc(C(C)(C)C)cc1NC(=O)COC(=O)C1=NNC(=O)CC1	.	.	-3.9%	.	.
CCc1ccc(-c2cc(C(=O)N/N=C/c3ccco3)[nH]n2)cc1	-13.1%[46.1 µM]	-9.2	38.8%	-3.8	.
CCN(CC)C1=CC(=[N+]2CCCC2)CC(C)(C)C1	1.26µM*	-21.7	-4.4%	-5.7	?
Cc1ccc(S(=O)(=O)Nc2ccc(NC(=O)c3c(F)c(F)c(F)c(F)c3F)cc2)cc1	.	-6.4	-5.5%	-3.1	.
CCC(=O)N1CCN(c2ccc(NC(=O)c3cc4ccccc4o3)cc2)CC1	-9.6%	42.2	-3.4%	15.6*	-12.2%
Cc1csc(NC(=O)c2cc3c(C)nn(Cc4ccccc4Cl)c3s2)n1	?	73.3	-12.5%[11.6 µM]	41.7*	-23.6%
Cc1cc(N)n(Cc2cccs2)n1	.	3.9	2.4%	-1.8	.
Cc1c(C(=O)Nc2ccccc2)sc2nc(-c3cc4cc(Cl)ccc4oc3=O)[nH]c(=O)c12	.	.	.	.	17.3%[46.1 µM]
CC(C)c1cc(C(=O)N/N=C/C=C/c2ccccc2)n[nH]1	22.3%	15.2	103.8%	1.4	-1.6%
CCc1nc2sc3c(N4CCC(C)CC4)ncnc3c2c2c1CCCC2	-6.4%[46.1 µM]	.	.	.	-6.5%[46.1 µM]
COCCNC(=O)C1C(=O)Nc2ccccc2C(=O)N1Cc1ccccc1 (stereo not drawn)	.	.	-0.9%	.	.
COc1ccc(NC(=O)c2cccc(N3C(=O)C4C5C=CC(C5)C4C3=O)c2)cc1Cl (stereo not drawn)	12.2%[46.1 µM]	13.9	5.0%	-1.4	-26.6%
COc1ccccc1-n1c(-c2ccccc2)c[n+]2c1CCc1ccccc1-2	?	-9.0	-2.0%	1.1	2.82µM*
O=C(Cc1cc(=O)oc2cc(O)ccc12)NN=Cc1ccc(N(CCCl)CCCl)cc1	4.47µM*	.	-8.1%	.	?
CCCCc1ccc(NC(=O)COC(=O)c2ccc3ncsc3c2)cc1	.	.	0.4%	.	.
CSc1cccc(N2CC(C(=O)N(CC(C)C)c3c(N)n(Cc4ccccc4)c(=O)[nH]c3=O)CC2=O)c1 (stereo not drawn)	5.4%	.	-10.6%	.	-18.5%
SMILES	MARV entry inh	Shiga toxin inh	AMA1-RON2 inh	CHX counter	LASV entry inh
CC(C)CC(=O)Nc1c2c(nn1-c1ccc(F)cc1)CS(=O)C2 (stereo not drawn)	.	19.5	-11.4%	24.4*	.
OC1(c2ccccn2)COc2ccccc2O1 (stereo not drawn)	11.1%[46.1 µM]	32.4	55.1%	23.7*	26.2%
COCC(=O)NCCc1nc(-c2ccccc2)cs1	?	-40.1	-0.2%	-2.8	?
O=C(NN=C1CCCCCC1)c1c[nH]c2ccccc12	1.4%	+	34.2%	11.9	-5.6%
Cc1ccnc(NC(=O)CCNC(=O)c2ccc(Cl)cc2)c1	.	-13.6	4.8%	-0.5	.
O=C(CSc1ncccn1)NCc1ccc2c(c1)OCO2	-2.5%[46.1 µM]	24.7*	1.6%	31.2	15.4%[46.1 µM]
O=C(N=Nc1c(O)[nH]c2ccccc12)c1cccs1	?	107.1*	10.0%	39.0*	?
Cc1ccn2c(C(=O)N/N=C\c3cccs3)c(C)nc2c1	18.4%	42.9	40.8%	16.2*	6.6%
CC(C)(C)C(=O)NC(=S)Nc1ccccn1	19.1%[46.1 µM]	14.6	20.3%	16.8	12.0%
COc1ccc(C(=O)c2c(C(F)(F)F)oc3c2C(=O)c2ccccc2C3=O)cc1OC	2.82µM*	3.1	?	10.0	2.51µM*
Cc1cccc(NC(=S)N2CCN(S(=O)(=O)c3ccccc3)CC2)c1	5.3%[46.1 µM]	-6.2	-6.7%	-0.8	?
O=C(CN1C(=O)NC2(CCOc3ccccc32)C1=O)NCCc1ccc(F)cc1 (stereo not drawn)	.	.	-1.1%	.	.
